Data on five compounds can be found in PubChem BioAssay (NCATS).

In test [1] the target is Cytochrome P450 2D6 (Homo sapiens) (UniProt P10635). Briefly: qHTS Assay for Inhibitors and Substrates of Cytochrome P450 2D6 (AID 891). Note: potency is the fitted concentration of half-maximal effect; nearly all actives have a fitted effect of over 60% in size. In short, it runs like this:
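Luminescent read-out of luciferin formed by 5 nM human CYP2D6 demethylating 30 uM Luciferin-ME EGE (Km level) over 60 min at room temperature after NADPH regeneration addition. Data normalized to full inhibition by 1.43 uM quinidine.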

Test [2] can be described thus: Cell Viability - HepG2 (AID 433; calls by dose curve;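 note: potency is the fitted concentration of half-maximal effect; potency for ATP loss meaning cytotoxicity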). The note with it: qHTS. In short, it runs like this: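 Cytotoxicity is scored as loss of intracellular ATP in HepG2 cells exposed to compounds for 40 h. Concentration-response curves, normalized to DMSO and 100 uM tamoxifen, give AC50 values.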
(qHTS replaces the single test concentration by a dilution series.)

Test [3] in a line: Cell Viability - NIH 3T3 (AID 541).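 Note: plate controls were DMSO alone for no effect and tamoxifen positive control for full effect; nearly all actives have a fitted effect of over 25% in size.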 Conditions: NIH 3T3 cell viability, qHTS; activity change, negative = cytotoxicity: at 92.2 µM (top of the series). In a few lines: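 qHTS format; 40 hr compound exposure, 37 °C; CellTiter-Glo luminescence (cellular ATP) read-out after 20 min at RT. Decrease in ATP = cytotoxicity; AC50 from standard Hill fit.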
The nature of test [4]: Cell Viability - HUV-EC-C (AID 542). For activity change, negative = cytotoxicity: % is set by controls: 0 for no effect and ±100 for the full control effect. Note: nearly all actives have a fitted effect of over 35% in size. Note: potency is the fitted concentration of half-maximal effect. In short, it runs like this: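 Luminescent ATP read-out (CellTiter-Glo, 20 min room temperature) after 40 hr compound treatment of HUV-EC-C cells at 37 °C. Concentration-response data fitted with the standard Hill equation to give AC50; tamoxifen and doxorubicin served as positive controls.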
Test [5] in a line: Cellular Toxicity (caspase-3) HepG2 (AID 654).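 Note: cells exposed to compound for 16 hours before reading; 0% = DMSO alone and 100% = caspase signal from 100 µM tamoxifen.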 In short, it runs like this: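 Luminescent Caspase-Glo 3/7 readout after 16 hr compound exposure of human hepatocellular carcinoma HepG2 cells at 37 °C; qHTS concentration-response, normalized DMSO = 0%, 100 uM tamoxifen = 100%; AC50 by standard Hill equation.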
Test [6] can be described thus: Cellular Toxicity (caspase-3) Jurkat (AID 655).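 Note: cells exposed to compound for 16 h at 37 °C before reading.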 Conditions: Jurkat caspase-3 activation, luminescence, DMSO = 0%, tamoxifen = 100%; at 92.2 µM (top of the series). In a few lines:
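Caspase 3/7 activation is scored as increased luminescence in Jurkat cells cultured with compound for 16 hours in complete medium. AC50 values come from Hill fits of qHTS concentration-response data normalized to DMSO and 100 uM tamoxifen controls.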

A short description of test [7]: Cellular Toxicity (caspase-3) SHSY5Y (AID 657).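 Note: cells exposed to compound for 16 hours at 37 °C.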 In a few lines: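 Cells plated and incubated 5 h at 37 °C, dosed over a concentration range, incubated 16 h, then given Caspase-Glo 3/7 reagent for 1 h at room temperature before luminescence reading. Staurosporine (10 uM) defined full stimulation.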
Test [8] is described as follows: Cellular Toxicity (caspase-3) MRC-5 (AID 659).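 Note: 0% = DMSO basal and 100% = 10 µM staurosporine.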 In a few lines: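 Luminescent Caspase-Glo 3/7 read-out (1 h, room temperature) after a 16 h, 37 °C compound exposure of MRC-5 lung fibroblasts at 1500 cells/well. Concentration-response AC50 from Hill equation; 0% DMSO, 100% 10 uM staurosporine.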
The nature of test [9]: Cellular Toxicity (caspase-3) Mesangial (AID 660).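 Note: combined caspase 3 and 7 activity read by Caspase-Glo luminescence; cells exposed to compound for 16 h before the caspase read.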 In a few lines:
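Luminescent Caspase-Glo 3/7 readout (aminoluciferin substrate cleavage, 20 min RT) after 16 h compound exposure at 37 °C of normal human mesangial cells. Signal increase normalized between DMSO basal and 100 uM tamoxifen; Hill-equation AC50.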

The nature of test [10]: Cellular Toxicity (caspase-3) Hek293 (AID 664).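 Note: cells exposed to compound for 16 h at 37 °C before readout.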 In a few lines:
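Luminescent Caspase-Glo 3/7 readout (aminoluciferin release) in HEK293 cells after 16 h compound treatment, 37 °C. Normalization: DMSO = basal, 100 uM tamoxifen = 100% stimulation. Concentration-response fitted with standard Hill equation for AC50.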

A short description of test [11]: Cell Viability - LYMP2-001 (AID 921).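 Note: cells exposed to compound for 24 h at 37 °C; 0% = DMSO only and full inhibition = tetraoctylammonium bromide control wells; nearly all actives have a fitted effect of over 70% in size.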 In short, it runs like this:
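qHTS, 1536-well; lymphoblastoid cells, 24 hr compound, 37 C; ATP by CellTiter-Glo, 30 min RT; luminescence; Hill-fit AC50.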

Test [12] deals with Peroxisome proliferator-activated receptor gamma (Homo sapiens) (UniProt P37231). Briefly: qHTS assay for small molecule agonists of peroxisome proliferator-activated receptor gamma signaling (AID 588536; active = well fitted curve in the direction sought with a large enough effect in the signal ratio, with a control signal flat, not every such curve was filed as active; the % refers to the signal ratio;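 note: 0% = DMSO basal wells and 100% = rosiglitazone at 2 µM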). In short, it runs like this:
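Using GeneBLAzer HEK293 cells, response was quantified by CCF4 fluorescence and normalized between basal DMSO (0%) and rosiglitazone 2 uM (100%); curves yielded half-maximal stimulation concentration and efficacy.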

The nature of test [13]: qHTS assay for small molecule agonists of retinoid X receptor alpha signaling (AID 588544; calls by dose curve;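 for activation: 0% = DMSO basal wells and 100% = reference agonist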). Conditions: HEK293T RXRa-UAS-bla, beta-lactamase reporter, 18 h; 530 nm emission.
For test [14], the target named is Retinoic acid receptor RXR-alpha (Homo sapiens) (UniProt P19793). Described as above.
Chain of Retinoic acid receptor RXR-alpha (Homo sapiens) (P19793 whole entry, looked up): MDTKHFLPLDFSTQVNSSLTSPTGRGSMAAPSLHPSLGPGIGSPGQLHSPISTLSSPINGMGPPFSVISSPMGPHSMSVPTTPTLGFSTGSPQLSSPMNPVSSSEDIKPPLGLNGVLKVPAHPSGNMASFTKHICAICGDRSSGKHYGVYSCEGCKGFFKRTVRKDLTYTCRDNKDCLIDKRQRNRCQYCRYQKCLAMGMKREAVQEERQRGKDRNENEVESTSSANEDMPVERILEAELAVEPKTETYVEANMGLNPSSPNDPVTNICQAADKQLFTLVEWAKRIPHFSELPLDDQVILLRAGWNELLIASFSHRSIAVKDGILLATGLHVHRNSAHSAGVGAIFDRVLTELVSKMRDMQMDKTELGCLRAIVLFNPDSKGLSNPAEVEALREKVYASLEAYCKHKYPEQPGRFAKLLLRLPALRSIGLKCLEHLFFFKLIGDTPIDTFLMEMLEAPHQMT
A short description of test [15]: qHTS assay for small molecule antagonists of retinoid X receptor alpha signaling (AID 588546).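 Note: cells stimulated with 9-cis-retinoic acid as agonist; % is set by controls: 0 for no effect and ±100 for the full control effect.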 The note with it: HEK293T RXRa-UAS-bla, beta-lactamase ratio, antagonist mode; measured here: W530 green channel, cytotoxicity proxy. In short, it runs like this:
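Beta-lactamase reporter inhibition, read as CCF4 fluorescence ratio (ex 405, em 460/530 nm) after 2 h at RT. HEK293T UAS-bla cells, 2500/well, were stimulated with 9-cis-RA at 500 or 100 nM final alongside test compound for 18 h at 37 C.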

Test [16] can be described thus: qHTS assay for small molecule agonists of the antioxidant response element (ARE) signaling pathway (AID 651741; active = well fitted activation curve with a large enough effect in the signal ratio; the % refers to the signal ratio; note: potency is the fitted concentration of half-maximal effect; for activation: % of control where 0% means no effect). In a few lines:
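Agonist activity is measured as ARE-driven beta-lactamase expression in a stable HepG2 reporter line, using 16 h compound treatment at 37 C and a FRET substrate fluorescence readout after 2 h.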

Test [17] in a line: qHTS assay for small molecule activators of the nuclear factor-kappa B (NF-kB) signaling pathway (AID 651749; active = well fitted activation curve with a large enough effect in the signal ratio; the % refers to the signal ratio; note: % of control where 0% means no effect). The note with it: NF-kB-bla ME-180 cells, beta-lactamase FRET ratio, 16 h; activation: stronger effect = higher value. In short, it runs like this:
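FRET-based beta-lactamase detection in ME-180 cells reports NF-kB response-element-driven transcription following overnight (16 hr) compound treatment.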

The target of test [18] is Tumor necrosis factor (Homo sapiens) (UniProt P01375). Briefly: qHTS assay to identify small molecules that stimulate Tumor Necrosis Factor-alpha (TNF-alpha) secretion (AID 651757; active = well fitted curve in the direction sought with a large enough effect in the signal ratio; the % refers to the signal ratio; note: 0% is about no effect). In short, it runs like this:
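THP-1 cells, 3000/well; compound 17 hrs, 37 C; add cryptate/XL665 anti-TNF-alpha antibody pair; 3 hr RT; TR-FRET (HTRF) read of secreted TNF-alpha. Quantitative HTS format.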

Test [19] is described as follows: qHTS assay for environmental chemicals that activate the Aryl hydrocarbon Receptor (AhR) signaling pathway (AID 651777). Note: % of control where 0% means no effect; nearly all actives have a fitted effect of over 15% in size. Conditions: 1A2-DRE human hepatoma cells, luciferase, 24 h; activation: stronger effect = higher value. In a few lines: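 1A2-DRE human hepatoma reporter line; 1,200 cells/well; cmpd or DMSO 24 h, 37 C/5% CO2; One-Glo 30 min RT; luciferase lum.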
Test [20] in a line: qHTS assay for small molecule antagonists of the retinoid-related orphan receptor gamma (ROR-gamma) signaling pathway - cell viability counter screen (AID 720652; active = well fitted curve in the direction sought with a large enough effect in the repeat runs; an effect the other way counts as inactive or inconclusive;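 note: compound exposure lasted 16 hr before ATP read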; note: potency is the fitted concentration of half-maximal effect;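 for activity change, negative = cytotoxicity: CHO reporter cells with doxycycline-induced ROR-gamma expression; % is set by controls: 0 for no effect and ±100 for the full control effect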). In short, it runs like this:
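CHO RORE-LUC/TET-ROR line, 1,000 cells/well, 37 C 5% CO2 5 hr; cpd or DMSO + doxycycline induction, 16 hr. CellTiter-Glo, 30 min RT, luminescence = ATP content.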

Where “and” joins values, the source holds several entries; their conditions need not be identical. Equal values may be shown once. Records with an inconclusive call do not appear. Calls of active or inactive are those of the source. Unless noted, calls come from the whole dose curve; as a rule, active = well fitted curve in the direction sought with a large enough effect; inconclusive = small, poorly fitted or top-dose-only effect, or another doubt; inactive = no such curve, though single readings can be large; an effect the other way counts as inactive or inconclusive.

Chain of Tumor necrosis factor (Homo sapiens) (P01375 whole entry, looked up): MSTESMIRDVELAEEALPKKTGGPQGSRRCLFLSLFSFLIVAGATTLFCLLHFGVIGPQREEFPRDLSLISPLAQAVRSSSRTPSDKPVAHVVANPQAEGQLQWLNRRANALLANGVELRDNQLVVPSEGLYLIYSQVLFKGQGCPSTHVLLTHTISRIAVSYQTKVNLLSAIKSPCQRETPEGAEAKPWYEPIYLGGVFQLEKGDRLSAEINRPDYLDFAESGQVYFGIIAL
Chain of Peroxisome proliferator-activated receptor gamma (Homo sapiens) (P37231 whole entry, looked up): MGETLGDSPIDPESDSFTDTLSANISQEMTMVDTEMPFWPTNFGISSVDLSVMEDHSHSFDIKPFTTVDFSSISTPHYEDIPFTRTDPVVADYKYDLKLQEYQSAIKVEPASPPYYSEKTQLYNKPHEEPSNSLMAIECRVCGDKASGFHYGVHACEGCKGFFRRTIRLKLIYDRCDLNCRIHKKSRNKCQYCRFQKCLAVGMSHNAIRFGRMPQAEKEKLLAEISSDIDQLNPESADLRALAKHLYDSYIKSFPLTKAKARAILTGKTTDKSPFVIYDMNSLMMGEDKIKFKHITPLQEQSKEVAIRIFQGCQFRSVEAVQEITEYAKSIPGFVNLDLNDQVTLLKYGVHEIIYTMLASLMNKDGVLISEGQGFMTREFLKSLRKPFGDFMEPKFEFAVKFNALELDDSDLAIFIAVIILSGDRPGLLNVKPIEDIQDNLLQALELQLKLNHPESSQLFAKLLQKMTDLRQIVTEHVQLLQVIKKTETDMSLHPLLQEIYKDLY
Chain of Cytochrome P450 2D6 (Homo sapiens) (P10635 whole entry, looked up): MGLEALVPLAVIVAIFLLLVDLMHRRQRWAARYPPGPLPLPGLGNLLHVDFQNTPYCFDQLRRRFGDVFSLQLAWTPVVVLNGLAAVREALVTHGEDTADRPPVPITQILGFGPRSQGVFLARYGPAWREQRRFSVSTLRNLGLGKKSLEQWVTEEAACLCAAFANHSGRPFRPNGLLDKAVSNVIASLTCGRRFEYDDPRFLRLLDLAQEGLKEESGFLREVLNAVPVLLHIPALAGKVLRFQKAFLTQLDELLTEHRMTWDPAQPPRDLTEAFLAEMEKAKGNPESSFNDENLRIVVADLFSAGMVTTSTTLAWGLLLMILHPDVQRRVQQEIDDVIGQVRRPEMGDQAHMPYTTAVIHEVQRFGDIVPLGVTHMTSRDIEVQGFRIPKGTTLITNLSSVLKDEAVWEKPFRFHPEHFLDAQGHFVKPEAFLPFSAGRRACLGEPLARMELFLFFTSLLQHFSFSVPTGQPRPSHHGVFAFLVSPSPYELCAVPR

Consider `c1cncc([C@H]2CCCCN2)c1`, for which the Potency in [1] was 12.6 µM (active).
In the case of `COC(=O)NC(=S)Nc1ccccc1NC(=S)NC(=O)OC`, the figures for the Potency in [2] and in test [16] were > 92 µM (inactive) and 37.6 µM (active), respectively. Besides, the activity change, negative = cytotoxicity in [3] is -30% (inactive). Moreover, the Potency entry in test [4], in test [11], in test [14] and in [20] was “inactive” in each case. Moreover, the outcome in [5], in test [7], in [8], in [9], in test [10] and in test [12] was inactive. Further, the call in test [18] was inactive. Also, in [6], the caspase-3 activation is 2.97% (inactive). The max response is 18.1% and -8.17% in test [13]; 3.84% and -2.84% in [15]. The activation in test [17] was 0.272% (inactive) and -1.52% (inactive); in [19], 11.9% (inactive) and 4.33% (inactive).
`COP(=S)(OC)Oc1ccc([N+](=O)[O-])cc1`: the Potency in test [2] is > 92 µM (inactive). Also, the activity change, negative = cytotoxicity in test [3] is -18.8% (inactive). Also, the Potency result in test [4], in test [11], in [14], in test [16] and in test [20] was “inactive” in each case. Further, the result in test [5], in test [7], in test [8], in test [9], in [10] and in test [12] was inactive. Besides, the compound was called inactive in test [18]. Also, the caspase-3 activation in test [6] was 4.38% (inactive). Besides, the max response was -22.5% and 4.79% in test [13]; -15.3% and -6.14% in [15]. Further, the activation is -0.601% (inactive) in test [17]; 0.87% (inactive) and 0.313% (inactive) in test [19].
Take `CCCCCCCCCc1ccc(O)cc1`: the Potency in test [2] is > 92 µM (inactive); in test [4] it was 31.6 µM (active); in test [16], 75 µM (active) and 30.6 µM (active); in test [20], 66.8 µM (active). For the same compound, the Potency entry in [11] and in test [14] was “inactive” each time. The outcome in [12] and in [18] was inactive. Besides, the max response in test [13] was -5.72%; in test [15], -16.1%. The activation in [17] was 1.31% (inactive); in test [19], 10.9% (inactive) and 1.36% (inactive).
With `C/C=C/c1ccc2c(c1)OCO2`, the Potency in test [2] is > 92 µM (inactive). The activity change, negative = cytotoxicity in [3] is -3.37% (inactive). For the same compound, the Potency result in test [4], in test [11], in [14] and in [20] was “inactive” in each case. In addition, the compound was called inactive in test [5], in test [7], in test [8], in [9], in test [10] and in test [12]. Moreover, in test [18], the call was inactive. In addition, the caspase-3 activation in test [6] is 2.64% (inactive). Also, the values for the max response in test [13] and in test [15] were -11.2% and -8.06%, respectively. Also, the activation in [17] is -1.42% (inactive).
